Experimental data: PubChem BioAssay (Tox21)
Results filed as inconclusive are left out. Unmarked numbers belong to inactive results. The source made the active and inactive calls. Calls come from the whole dose curve; as a rule, active = well fitted activation curve with a large enough effect in the repeat runs; inconclusive = weak or mixed curves; inactive = flat fitted curve, though single readings scatter.

Experiment: A CellTox Green Cytotoxicity Assay to monitor cytotoxicity in HepG2 cells - 40 hour (AID 1224879); note: nearly all actives have a fitted effect of over 40% in size
Details: CellTox Green fluorescence; series mostly up to 76.8 µM; cytotoxicity increase: at the top concentration
Text: National Center for Advancing Translational Sciences [NCATS]
NIH Chemical Genomics Center [NCGC]
U.S. Environmental Protection Agency [EPA]
National Institutes of Environmental Health Sciences [NIEHS]
National Toxicology Program [NTP]
Cell-based models are critical for drug discovery. Determining the natural cytotoxic effects resulting from test compounds is an essential research activity. A CellTox Green Cytotoxicity Assay to monitor cytotoxicity in real time of continues cell culture during 40 hours of the compound treatment was used to screen Tox21 10K library compounds in HepG2 cells. CellTox Green Cytotoxicity Assay is a nonlytic, homogeneous, biofluorescent method to measure cytotoxicity in cell culture after experimental manipulation. The assay system uses a proprietary asymmetric cyanine dye that is excluded from viable cells but preferentially stains the dead cell's DNA. […] Viable cells produce no appreciable increases in fluorescence. Therefore, the fluorescence signal produced by the binding interaction with dead cell DNA is proportional to cytotoxicity.
The mixture of HepG2 cell suspension and reagents were dispensed at 600cells/6 ul/well in 1536-well tissue culture treated black solid bottom plates using a Multidrop dispenser. After the assay plates were incubated at a 37 C/5% CO2 incubator for 5 hours, 23 nL of compounds dissolved in DMSO, positive and negative controls was transferred to the assay plate by a pintool work station. The plates were incubated at 37 C for 40 hours. The fluorescence intensity were measured at 0h, 8h, 16h, 24h, 32h and 40h time points using ViewLux plate reader during compound treatment.
% is set by controls: 0 for no effect and ±100 for the full control effect; potency is the fitted concentration of half-maximal effect.

SMILES | cytotoxicity increase | Potency
COc1cccc(OC)c1 | -12.3% | 
CCO[Si](C)(OCC)OCC | -7.27% | 
C1CCCCCCCCCCC1 | -12.7% [at 15.8 µM] | 
OC/C=C/c1ccccc1 | 2.74% | 
C(=C(c1ccccc1)c1ccccc1)c1ccccc1 | -16.4% | 
[O-][N+](=Nc1ccccc1)c1ccccc1 | -0.334% | 
Cn1cnc2c(=O)[nH]c(N)nc21 | 6.26% | 
CCOC(=O)[C@H](CCc1ccccc1)N[C@@H](C)C(=O)N1CCC[C@H]1C(=O)O | 3.43% [at 35.3 µM] | 
C=C(C)C(=O)NCCCN(C)C | -19.4% | 
OCCCCCCO | -11.2% | 
Cc1c(F)cc2c(=O)c(C(=O)O)cn3c2c1CCC3C (stereo not given) | -3.74% [at 35.3 µM] | 
c1cc(CN2CCCCC2)cc(OCCCNc2nc3ccccc3s2)c1 |  | 23.9 µM (active)
O=c1[nH]c2ccccc2c(=O)n1CCCl | -18.4% [at 35.3 µM] | 
C/C=C1\C(=O)C[C@H]2[C@@H]3CCC4=CC(=O)CC[C@]4(C)[C@H]3CC[C@]12C | 0.746% [at 35.3 µM] | 
CCc1cc(S(=O)(=O)O)c2cc(C(C)C)cccc1-2 | -13.7% [at 35.3 µM] | 
Cc1c(C)n(CCN(C)C)c2ccc(C(=O)OCCN(C)C)cc12 | 8.35% [at 35.3 µM] | 
CC(C)CCOC(=O)CC(C)C | -12.5% | 
Cc1onc(-c2ccccc2)c1-c1ccc(S(N)(=O)=O)cc1 | 1.64% [at 35.3 µM] | 
OCc1ccccn1 | -0.154% [at 35.3 µM] | 
COc1nc(C)nc(N)n1 | -0.48% | 

SMILES | cytotoxicity increase | Potency
CC1(C)OC(=O)Nc2ccc(Br)cc21 | 9.25% [at 35.3 µM] | 
O=C(O)Cc1cc(I)c(Oc2cc(I)c(O)c(I)c2)c(I)c1 | 0.864% [at 35.3 µM] | 
CN1[C@@H]2CC[C@H]1CC(NC(=O)n1c(=O)[nH]c3ccccc31)C2 (stereo not given in full) | -3.03% [at 35.3 µM] | 
O=c1[nH]c(=O)n([C@H]2O[C@H](CO)[C@@H](O)[C@@H]2O)cc1/C=C\Br | -2.35% [at 35.3 µM] | 
C#CC(O)CCCCC (stereo not given) | -4.45% | 
C1C2OC2C2C1C1CC2C2OC12 (stereo not given) | 2.85% | 
C=C(C)[C@H]1CC=C(C)CC1 | -0.506% | 
OCC(CO)(CO)COCC(CO)(CO)CO | -4.28% | 
C#CC(O)C(CC)CCCC (stereo not given) | 10.7% | 
CCCCCCC(CCCCCCCCCCC(=O)OCC(COC(C)=O)OC(C)=O)OC(C)=O (stereo not given) | 9.44% [at 35.3 µM] | 
COc1cc(C(=O)N2CCOCC2)cc(OC)c1OC | -8.08% [at 35.3 µM] | 
CC(C)(O)C(=O)c1ccc(OCCO)cc1 | -2.37% | 
Oc1cc(O)c2c(c1)O[C@H](c1ccc(O)c(O)c1)[C@H](O)C2 | 1.91% [at 35.3 µM] | 
CCN1CCN(c2cc3c(cc2F)c(=O)c(C(=O)O)cn3C2CC2)CC1 | 0% [at 35.3 µM] | 
O=S(=O)(O)c1ccccc1O | -9.99% | 
CC(C)(O)c1ccccc1 | -7.38% | 
CC(C)COC(=O)c1ccccc1O | 0.529% | 
NC(=S)Nc1cccc2ccccc12 | 2.43% [at 6.97 µM] | 
CC(C)=CC(=O)O | 8.88% | 
O=C1OC(=O)c2cc([N+](=O)[O-])ccc21 | -4.68% | 
